Assay results taken from PubChem BioAssay (Tox21).
Inconclusive results are not listed. A call without a number means that no potency is given here. Unmarked numbers belong to inactive results. Activity calls are given as the source filed them. Calls come from the whole dose curve; as a rule, active = well fitted curve in the direction sought with a large enough effect in the repeat runs; inconclusive = weak or mixed curves; inactive = no such curve, though single readings can be large; an effect the other way counts as inactive or inconclusive.

How the values were obtained:
[1] = target: Nuclear receptor subfamily 1 group I member 2 (Homo sapiens) (UniProt O75469); test: Human pregnane X receptor (PXR) small molecule agonists, qHTS assay (AID 1346982); note: nearly all actives have a fitted effect of over 35% in size; note: potency is the fitted concentration of half-maximal effect
Nuclear receptor subfamily 1 group I member 2 (Homo sapiens), sequence (O75469 whole entry, looked up): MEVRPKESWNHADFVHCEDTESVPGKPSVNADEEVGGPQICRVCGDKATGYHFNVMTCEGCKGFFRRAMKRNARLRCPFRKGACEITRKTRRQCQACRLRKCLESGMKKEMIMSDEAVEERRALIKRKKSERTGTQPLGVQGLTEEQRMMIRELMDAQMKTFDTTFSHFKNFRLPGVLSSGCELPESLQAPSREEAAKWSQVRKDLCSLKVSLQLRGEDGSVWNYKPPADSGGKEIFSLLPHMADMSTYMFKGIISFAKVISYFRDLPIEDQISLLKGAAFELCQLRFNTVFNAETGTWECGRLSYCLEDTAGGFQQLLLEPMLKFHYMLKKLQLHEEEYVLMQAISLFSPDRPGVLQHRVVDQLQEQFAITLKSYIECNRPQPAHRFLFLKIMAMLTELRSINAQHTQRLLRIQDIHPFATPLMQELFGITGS
Method in brief: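 HepG2 PXR-Luc reporter line, 5% charcoal-stripped FBS; 5 hr pre-incubation, compound (DMSO) 24 hr at 37 C/5% CO2; ONE-Glo 30 min RT; luminescence read-out.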

[2] = target: Cytochrome P450 2D6 (Homo sapiens) (UniProt P10635); test: Cytochrome P450 Family 2 Subfamily D Member 6 (CYP2D6) small molecule antagonists: luciferase reporter qHTS assay (AID 1671196); note: nearly all actives have a fitted effect of over 50% in size; note: potency is the fitted concentration of half-maximal effect
Cytochrome P450 2D6 (Homo sapiens), sequence (P10635 whole entry, looked up): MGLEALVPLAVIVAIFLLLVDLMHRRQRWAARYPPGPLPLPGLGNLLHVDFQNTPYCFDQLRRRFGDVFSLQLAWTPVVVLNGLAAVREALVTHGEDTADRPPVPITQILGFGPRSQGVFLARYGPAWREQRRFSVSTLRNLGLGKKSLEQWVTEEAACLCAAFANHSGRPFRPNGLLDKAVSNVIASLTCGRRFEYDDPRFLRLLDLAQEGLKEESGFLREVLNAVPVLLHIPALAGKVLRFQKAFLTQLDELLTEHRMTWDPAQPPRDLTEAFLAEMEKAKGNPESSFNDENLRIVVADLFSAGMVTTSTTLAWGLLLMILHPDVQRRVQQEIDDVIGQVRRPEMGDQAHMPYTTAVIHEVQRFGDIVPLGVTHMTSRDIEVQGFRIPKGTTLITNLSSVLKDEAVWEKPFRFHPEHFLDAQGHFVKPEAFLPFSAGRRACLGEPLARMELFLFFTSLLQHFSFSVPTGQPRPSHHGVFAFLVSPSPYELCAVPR
Method in brief: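 Luminogenic proluciferin substrate, CYP2D6 enzyme; 10 min RT preincubation with compound, NADPH regeneration system added, 1 h RT. Stop/detection reagent, 20 min RT, luminescence read (RLU). Signal proportional to CYP activity.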

[3] = target: Cytochrome P450 2C19 (Homo sapiens) (UniProt P33261); test: Cytochrome P450 Family 2 Subfamily C Member 19 (CYP2C19) small molecule antagonists: luciferase reporter qHTS assay (AID 1671197); note: nearly all actives have a fitted effect of over 65% in size; note: potency is the fitted concentration of half-maximal effect
Cytochrome P450 2C19 (Homo sapiens), sequence (P33261 whole entry, looked up): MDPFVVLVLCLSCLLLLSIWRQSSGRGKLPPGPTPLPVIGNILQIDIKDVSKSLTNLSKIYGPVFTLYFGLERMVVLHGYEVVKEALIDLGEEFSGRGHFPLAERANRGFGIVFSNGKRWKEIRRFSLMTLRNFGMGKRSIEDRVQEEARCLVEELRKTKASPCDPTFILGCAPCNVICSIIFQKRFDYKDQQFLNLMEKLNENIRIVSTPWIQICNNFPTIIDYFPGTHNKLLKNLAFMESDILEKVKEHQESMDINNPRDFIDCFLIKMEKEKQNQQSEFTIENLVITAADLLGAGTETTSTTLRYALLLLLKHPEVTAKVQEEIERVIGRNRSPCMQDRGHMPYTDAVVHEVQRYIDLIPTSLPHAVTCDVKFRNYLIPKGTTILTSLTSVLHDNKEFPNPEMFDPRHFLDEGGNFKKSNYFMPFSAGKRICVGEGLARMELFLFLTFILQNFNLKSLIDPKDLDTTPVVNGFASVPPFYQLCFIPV
Method in brief: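 Luminescent readout of CYP2C19 activity: luciferin product detected 20 min after adding detection reagent. Before that, compound and enzyme-substrate mix preincubated 10 min at room temperature; NADPH-regenerating system started a 1 h, 37C reaction. Ketoconazole as positive control.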

[4] = target: Cytochrome P450 2C9 (Homo sapiens) (UniProt P11712); test: Cytochrome P450 Family 2 Subfamily C Member 9 (CYP2C9) small molecule antagonists: luciferase reporter qHTS assay (AID 1671198); note: nearly all actives have a fitted effect of over 50% in size; note: potency is the fitted concentration of half-maximal effect
Cytochrome P450 2C9 (Homo sapiens), sequence (P11712 whole entry, looked up): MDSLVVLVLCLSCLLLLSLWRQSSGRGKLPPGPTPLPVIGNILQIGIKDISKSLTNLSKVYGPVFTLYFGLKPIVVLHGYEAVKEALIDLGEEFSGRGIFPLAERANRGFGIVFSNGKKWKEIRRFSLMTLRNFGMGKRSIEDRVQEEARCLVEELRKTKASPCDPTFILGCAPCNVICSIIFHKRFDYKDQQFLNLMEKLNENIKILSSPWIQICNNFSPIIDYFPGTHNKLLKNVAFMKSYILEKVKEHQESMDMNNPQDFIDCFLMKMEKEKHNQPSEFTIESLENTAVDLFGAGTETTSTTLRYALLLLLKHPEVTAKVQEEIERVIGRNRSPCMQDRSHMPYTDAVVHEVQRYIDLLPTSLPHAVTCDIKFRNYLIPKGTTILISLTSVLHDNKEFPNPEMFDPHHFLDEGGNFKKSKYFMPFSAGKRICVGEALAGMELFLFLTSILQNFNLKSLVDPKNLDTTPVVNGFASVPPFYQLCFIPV
Method in brief: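 CYP2C9 activity was measured with a P450-Glo proluciferin substrate. Enzyme–substrate mix was held with compound for 10 min at room temperature, then NADPH regeneration solution was added for 1 h at 37C. Luciferin product was read as luminescence.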

[5] = target: Voltage-gated inwardly rectifying potassium channel KCNH2 (Homo sapiens) (UniProt Q12809); test: Human Ether-a-go-go-Related Gene (hERG) channel small molecule antagonists: fluorescence cell-based qHTS assay (AID 1671200);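 note: hERG-expressing U2OS cells given a thallium stimulus after FluxOR II dye loading; series mostly up to about 77 µM; nearly all actives have a fitted effect of over 50% in size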
Voltage-gated inwardly rectifying potassium channel KCNH2 (Homo sapiens), sequence (Q12809 whole entry, looked up): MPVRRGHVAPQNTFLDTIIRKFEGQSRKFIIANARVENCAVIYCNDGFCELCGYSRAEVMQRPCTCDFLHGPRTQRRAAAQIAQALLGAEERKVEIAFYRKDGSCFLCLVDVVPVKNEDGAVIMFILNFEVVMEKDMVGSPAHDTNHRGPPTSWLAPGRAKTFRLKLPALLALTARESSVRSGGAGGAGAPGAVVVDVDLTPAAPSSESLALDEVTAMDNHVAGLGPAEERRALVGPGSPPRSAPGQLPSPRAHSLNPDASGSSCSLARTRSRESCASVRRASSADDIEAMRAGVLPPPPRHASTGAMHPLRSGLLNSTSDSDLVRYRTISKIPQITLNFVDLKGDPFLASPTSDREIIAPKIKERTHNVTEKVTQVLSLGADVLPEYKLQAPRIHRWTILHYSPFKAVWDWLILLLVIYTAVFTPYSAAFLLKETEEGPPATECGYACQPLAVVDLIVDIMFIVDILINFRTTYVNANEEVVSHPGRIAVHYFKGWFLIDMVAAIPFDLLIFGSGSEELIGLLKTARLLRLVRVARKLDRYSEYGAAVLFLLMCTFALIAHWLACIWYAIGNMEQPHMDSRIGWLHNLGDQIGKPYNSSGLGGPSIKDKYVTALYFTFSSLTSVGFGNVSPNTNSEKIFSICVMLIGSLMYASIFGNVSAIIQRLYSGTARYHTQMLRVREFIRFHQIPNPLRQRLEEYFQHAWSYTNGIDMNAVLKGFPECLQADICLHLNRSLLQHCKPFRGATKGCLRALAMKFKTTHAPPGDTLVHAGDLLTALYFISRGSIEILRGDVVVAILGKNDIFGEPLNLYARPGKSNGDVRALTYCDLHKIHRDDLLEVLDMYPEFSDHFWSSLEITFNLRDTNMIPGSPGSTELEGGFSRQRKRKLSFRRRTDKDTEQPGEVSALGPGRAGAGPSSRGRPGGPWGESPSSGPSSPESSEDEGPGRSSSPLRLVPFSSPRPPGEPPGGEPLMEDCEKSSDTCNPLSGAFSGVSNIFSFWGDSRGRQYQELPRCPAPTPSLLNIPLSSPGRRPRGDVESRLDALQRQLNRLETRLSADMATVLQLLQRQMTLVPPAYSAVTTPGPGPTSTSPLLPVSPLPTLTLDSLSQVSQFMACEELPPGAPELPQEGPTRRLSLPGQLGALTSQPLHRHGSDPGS
Method in brief: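 Fluorescence at 540 nm emission (480 nm excitation) was recorded kinetically for 2 min at 1-second intervals once the thallium-containing stimulus reached cells previously loaded with FluxOR II dye.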

[6] = target: Cytochrome P450 3A4 (Homo sapiens) (UniProt P08684); test: Cytochrome P450 Family 3 Subfamily A Member 4 (CYP3A4) small molecule antagonists: luciferase reporter qHTS assay (AID 1671201); note: series mostly up to about 120 µM; nearly all actives have a fitted effect of over 50% in size
Cytochrome P450 3A4 (Homo sapiens), sequence (P08684 whole entry, looked up): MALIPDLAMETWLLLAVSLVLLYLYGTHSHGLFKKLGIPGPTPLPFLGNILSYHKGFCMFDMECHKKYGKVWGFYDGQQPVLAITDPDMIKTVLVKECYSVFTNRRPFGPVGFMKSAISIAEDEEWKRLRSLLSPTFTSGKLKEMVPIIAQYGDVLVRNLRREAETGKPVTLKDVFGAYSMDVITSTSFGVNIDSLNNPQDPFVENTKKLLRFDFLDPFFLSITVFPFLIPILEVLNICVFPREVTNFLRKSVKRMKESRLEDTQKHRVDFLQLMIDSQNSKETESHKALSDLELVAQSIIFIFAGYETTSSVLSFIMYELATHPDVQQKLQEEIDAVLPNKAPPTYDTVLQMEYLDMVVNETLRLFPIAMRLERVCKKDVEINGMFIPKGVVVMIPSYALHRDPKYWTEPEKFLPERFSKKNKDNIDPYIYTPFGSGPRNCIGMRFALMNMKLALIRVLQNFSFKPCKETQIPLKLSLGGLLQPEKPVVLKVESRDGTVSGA
Method in brief: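 qHTS, 1536-well. CYP3A4 + proluciferin substrate, cpd 10 min RT → NADPH regen 1 h RT → detection reagent 20 min → luminescence (RLU). Ketoconazole positive control.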

[7] = target: Cytochrome P450 1A2 (Homo sapiens) (UniProt P05177); test: Cytochrome P450 Family 1 Subfamily A Member 2 (CYP1A2) small molecule antagonists: luciferase reporter qHTS assay (AID 1671199); note: nearly all actives have a fitted effect of over 50% in size; note: potency is the fitted concentration of half-maximal effect
Cytochrome P450 1A2 (Homo sapiens), sequence (P05177 whole entry, looked up): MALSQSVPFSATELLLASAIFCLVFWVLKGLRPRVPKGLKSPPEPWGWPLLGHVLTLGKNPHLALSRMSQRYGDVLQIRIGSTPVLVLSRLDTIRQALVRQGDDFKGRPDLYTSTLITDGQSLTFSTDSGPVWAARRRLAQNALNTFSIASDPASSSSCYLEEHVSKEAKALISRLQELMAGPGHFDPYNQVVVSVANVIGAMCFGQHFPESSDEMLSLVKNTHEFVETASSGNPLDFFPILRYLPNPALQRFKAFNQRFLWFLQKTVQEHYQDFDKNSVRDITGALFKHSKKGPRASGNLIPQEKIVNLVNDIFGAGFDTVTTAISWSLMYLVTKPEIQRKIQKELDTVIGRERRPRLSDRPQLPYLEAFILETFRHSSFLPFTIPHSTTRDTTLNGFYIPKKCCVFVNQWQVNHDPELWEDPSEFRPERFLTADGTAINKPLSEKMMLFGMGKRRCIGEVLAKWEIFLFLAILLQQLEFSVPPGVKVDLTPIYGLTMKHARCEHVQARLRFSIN
Method in brief: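 Luminescence readout (relative luminescence units) after luciferin detection reagent, 20 min RT. Preceded by 1 h room-temperature CYP1A2 reaction with NADPH regeneration solution following 10 min compound preincubation with enzyme and proluciferin substrate. Furafylline positive control.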

Compound | Potency [1] | Potency [2] | Potency [3] | Potency [4] | Potency [5] | Potency [6] | Potency [7]
CC(=O)/C=C/c1ccco1 | inactive | inactive | inactive | inactive | inactive | inactive | 
CCCCCC(=O)OCC | inactive | inactive | inactive | inactive | inactive | inactive | 
CCC(O)C(C)(C)C (centres undefined) | inactive | inactive | inactive | inactive |  | inactive | 
C1=CCC(c2ccccc2)CC1 (centres undefined) | inactive | inactive | inactive | inactive | inactive | inactive | 
COCCOCCOCCOC | inactive | inactive | inactive |  | inactive | inactive | inactive
NC(Cc1c[nH]c2ccccc12)C(=O)O (centres undefined) | inactive | 17.5 µM (active) | 24.7 µM (active) | 31.1 µM (active) | inactive |  | 
CC(C)CCCCCCOC(=O)C1CCCCC1C(=O)OCCCCCCC(C)C (centres undefined) | inactive | inactive | inactive |  |  |  | inactive
COc1ccc(N=Nc2cc(C)c(N=Nc3ccc(S(=O)(=O)O)cc3)cc2OC)cc1 | inactive | inactive | inactive | 63.3 µM (active) |  | inactive | 
CCC(CO)CO | inactive | inactive | inactive | inactive | inactive | inactive | 
O=C(O)c1c(Cl)ccc(Cl)c1Cl | inactive | inactive | inactive |  | inactive | inactive | inactive
CC(C)C(=O)c1ccccc1 | inactive | inactive | inactive | inactive | inactive | inactive | 
CCC(=O)c1ccc(O)cc1 | inactive | inactive | inactive | inactive | inactive |  | 
NC(=O)NNC(N)=O | inactive | inactive | inactive | 79.6 µM (active) | inactive | inactive | 
CCCOCCOCCOCCO | inactive | inactive | inactive | inactive | inactive | inactive | 
CCNC(=O)NCCCOc1cccc(CN2CCCCC2)c1 | 29.8 µM (active) | 13.8 µM (active) | inactive |  | inactive |  | inactive
Cc1cccc(C(=O)O)c1[N+](=O)[O-] | inactive | 31.8 µM (active) | inactive |  | inactive |  | 63.4 µM (active)
COc1cc(C=O)ccc1OC(=O)C(C)C | inactive | inactive | 39.9 µM (active) | 35.6 µM (active) | inactive | inactive | 
CCCCC(C)C(=O)O (centres undefined) | inactive | inactive | 39.9 µM (active) |  | inactive |  | 39.9 µM (active)

Compound | Potency [1] | Potency [2] | Potency [3] | Potency [4] | Potency [5] | Potency [6] | Potency [7]
C[C@H](CCC(=O)NCC(=O)O)[C@H]1CC[C@H]2[C@@H]3[C@H](O)C[C@@H]4C[C@H](O)CC[C@]4(C)[C@H]3C[C@H](O)[C@]12C | inactive | inactive | inactive |  | inactive | inactive | inactive
CC(C)CCCC(C)CC=O (centres undefined) | inactive | inactive | 79.6 µM (active) |  | inactive | inactive | inactive
C/C=C(\C)C(=O)OCC/C=C\CC | inactive | inactive | inactive | inactive | inactive |  | 
CCN(CCO)c1cccc(C)c1 | inactive | inactive | 35.6 µM (active) |  |  |  | 28.3 µM (active)
O=C(O)c1ccc(OCCN2CCCCC2)cc1 | inactive | inactive | inactive | inactive |  | inactive | 
Cc1ccccc1N1CCN(CCc2nnc3n2CCCC3)CC1 | inactive | 13.8 µM (active) | inactive | inactive | inactive | inactive | 
CCCCC/C=C/CC(=O)OC | inactive | inactive | inactive | inactive | inactive |  | 
CCC1COC(=O)O1 (centres undefined) | inactive | inactive | inactive | inactive | inactive | inactive | 
CC(Cl)COP(=O)(OCC(C)Cl)OCC(C)Cl (centres undefined) | 13.6 µM (active) | inactive | 19.9 µM (active) |  | inactive | inactive | 22.3 µM (active)
Cc1ccccc1C | inactive | inactive | 81.7 µM (active) | inactive | inactive | inactive | 
OC[C@@H](O)[C@H](O)[C@@H](O)[C@@H](O)CO | inactive | inactive | 44.8 µM (active) | inactive |  | inactive | 
FC(F)(F)c1ccc(Cl)cc1Cl | inactive | inactive |  | inactive | inactive |  | inactive
C[N+](C)(C)CC(O)CCl (centres undefined) | inactive | inactive |  | inactive | inactive |  | inactive
C[C@H](CCC(=O)O)[C@H]1CC[C@H]2[C@@H]3[C@H](O)C[C@@H]4C[C@H](O)CC[C@]4(C)[C@H]3C[C@H](O)[C@]12C | inactive | inactive |  | inactive | inactive | inactive | inactive
C=C(C)C(=O)OCCCCCCOC(=O)C(=C)C | inactive | inactive |  | 35.6 µM (active) |  | inactive | 39.9 µM (active)
CC(=O)Nc1ccc(C)cc1 | inactive | inactive |  | inactive | inactive | inactive | 39.6 µM (active)
NS(=O)(=O)c1ccccc1OC(F)(F)F | inactive | inactive |  | inactive | inactive |  | 
CC1CCC(C(C)(C)S)C(=O)C1 (centres undefined) | 61.1 µM (active) |  | 79.6 µM (active) | 39.9 µM (active) |  |  | inactive
